Screens: PubChem BioAssay, National Center for Advancing Translational Sciences (NCATS)
Most compounds without a hit are left out; they make up all but 6% or so of the library.
D3 ag: qHTS of D3 Dopamine Receptor Agonist: qHTS | D(3) dopamine receptor (Homo sapiens), P35462 | D3R DiscoveRx beta-arrestin cells, luminescence, 90 min | max activation, % | hit rate 0.58% among 410,000; in the data active = max activation above about 30%
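Agonist-mode cell screen: cells plated at 1500/well and incubated overnight at 37 °C, then exposed to library compounds for 90 min at 37 °C. Detection reagent was added for 30–60 min at room temperature, and luminescence was read.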
D1 potentiator: Potentiators of Human D1 Dopamine Receptor: qHTS | hit rate 0.036% among 360,000 | potentiation, % at 10 µM | D(1A) dopamine receptor (Homo sapiens), P21728 | HEK293 TREx D1 cells, calcium flux, dopamine EC20 potentiation; in the data active = potentiation above about 30%
Target sequence (P21728 whole entry, looked up): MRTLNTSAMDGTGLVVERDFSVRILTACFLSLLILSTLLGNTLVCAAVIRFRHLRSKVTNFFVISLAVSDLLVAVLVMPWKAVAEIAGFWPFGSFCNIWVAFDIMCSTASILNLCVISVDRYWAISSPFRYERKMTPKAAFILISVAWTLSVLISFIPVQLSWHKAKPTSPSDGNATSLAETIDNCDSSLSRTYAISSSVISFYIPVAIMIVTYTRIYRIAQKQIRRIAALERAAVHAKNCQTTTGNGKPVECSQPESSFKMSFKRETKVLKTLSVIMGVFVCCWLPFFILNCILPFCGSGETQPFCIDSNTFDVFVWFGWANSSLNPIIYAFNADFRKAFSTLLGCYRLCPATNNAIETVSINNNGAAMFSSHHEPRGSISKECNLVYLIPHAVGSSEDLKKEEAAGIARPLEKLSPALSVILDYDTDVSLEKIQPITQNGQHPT
D1 ag: Allosteric Agonists of the Human D1 Dopamine Receptor: qHTS | activation, % at 2 µM | hit rate 1% among 360,000 | D(1A) dopamine receptor (Homo sapiens), P21728 | HEK293 T-REx D1 cells, calcium flux, agonist mode; in the data active = activation above about 30%
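Tetracycline-induced HEK293 TREx D1 cells, force-coupled to calcium signalling, were dye-loaded with a no-wash calcium kit. Compound was pin-added after a 10 s baseline. Fluorescence was read kinetically at 1 cycle/s for 180 s, with calcium rises flagged as agonism.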
D1 antagonist: Antagonist of Human D 1 Dopamine Receptor: qHTS; HEK293 TREx D1 cells, calcium flux, dopamine EC80; hits give low values; D(1A) dopamine receptor (Homo sapiens), P21728; AID 504652, 2011; activity change, negative = inhibition, % at 10 µM; hit rate 3.2% among 360,000; in the data active = activity change below about -30%
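Cells carrying a force-coupled, tetracycline-inducible human D1 receptor report calcium flux. Each well gets a 10 s baseline, compound with 180 s monitoring, then an EC80 dopamine stimulus with a second 180 s kinetic read.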
DRD3 antagonist: qHTS of D3 Dopamine Receptor Antagonist: qHTS | AID 652054, 2013 | max response, negative = inhibition, % | D3R cells, DiscoveRx beta-arrestin luminescence, antagonist mode; hits give low values | D(3) dopamine receptor (Homo sapiens), P35462 | hit rate 2.5% among 360,000; in the data active = max response below about -50%; inconclusive = no clear call, values can overlap the other calls
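Cells plated overnight at 1500 cells/well, then exposed to library compounds with dopamine controls for 90 minutes at 37 degrees C. DiscoveRx reagent added for 30–60 minutes at room temperature; luminescence read, quantitative HTS format.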
Each line names hits and unclear results; the compound was inactive in the other large screens.

CCOC(=O)c1c(NC(=O)COc2cccc(C)c2C)sc2c1CCC(CC)C2 (stereo not drawn)	none (no result: DRD3 antagonist)
O=S(=O)(N(Cc1ccccc1)[C@@H](CO)Cc1ccccc1)N(Cc1ccccc1)[C@@H](CO)Cc1ccccc1	D3 ag 84 (no result: D1 potentiator, D1 ag, D1 antagonist)
CCCCn1c(O)c(N=Nc2ccccc2O)c2ccccc21	D1 ag 30.1, DRD3 antagonist inconclusive
COc1ccc(CN2CCC(C(=O)Nc3ccc(Oc4ccccc4)nc3)CC2)cc1F	D1 ag 30.8
COc1ccc(NC(=O)C(c2ccccc2)N(C)C(=O)/C=C\c2ccc3c(c2)OCO3)cc1 (stereo not drawn)	none (no result: DRD3 antagonist)
NC(=O)C(c1ccccc1)(c1ccccc1)[C@@H]1CCN(CCc2ccc3c(c2)CCO3)C1	none (no result: D1 potentiator, D1 ag, D1 antagonist, DRD3 antagonist)
CCN(C(=O)CCS(=O)(=O)c1ccc2c(c1)CCN2C(C)=O)c1cccc(C(F)(F)F)c1	none (no result: DRD3 antagonist)
O=C(Cn1ccc2cc(S(=O)(=O)N3CCCCCC3)ccc21)NCCc1ccccc1Cl	none (no result: DRD3 antagonist)
O=C(NCc1cccnc1)c1ccc2sc([C@H]3C[C@H](O)[C@@H](CO)O3)nc2c1	DRD3 antagonist -69 (no result: D1 potentiator, D1 ag, D1 antagonist)
CCCCOP(=O)(OCCCC)C(O)c1ccc(N(C)C)cc1 (stereo not drawn)	D1 antagonist -37.2
COc1ccc(-c2ccc3c(c2)S(=O)(=O)c2cccc(C(=O)NC[C@@H]4CCCO4)c2C3=O)cc1OC	D3 ag 36.7, D1 antagonist -35.8
Cc1[nH]c2ccccc2c1/C=N/NC(=O)c1cc(-c2cccs2)[nH]n1	D1 antagonist -31
COc1ccc2[nH]c(=O)c(CN(Cc3cccs3)C(=S)Nc3cccc(C)c3)cc2c1	D1 antagonist -31.6
CCCc1nc(SCC(=O)c2ccc(OC)cc2)c2ccccc2n1	D3 ag 33
C=CCN(Cc1cccc(OC)c1OC)C(=O)Oc1ccccc1	none
Nc1c(C(=O)NCc2ccco2)c2nc3ccccc3nc2n1CCc1ccc(F)cc1	DRD3 antagonist -63
CSc1ccc(CN2CCC2(C)C(=O)NC2CCN(Cc3ccccc3)CC2)cc1 (stereo not drawn)	DRD3 antagonist -111 (no result: D1 potentiator, D1 ag, D1 antagonist)
O=C(Cn1ncc2ccsc2c1=O)N1CCN(c2ccccc2F)CC1	none (no result: DRD3 antagonist)
N=c1c(C(=O)NCC2CCCO2)cc2c(=O)n3ccccc3nc2n1Cc1ccccc1Cl (stereo not drawn)	D1 antagonist -39
COc1ccc(NC(=O)CN(C)C(=O)c2ccccc2OCC(=O)Nc2cccc(C(F)(F)F)c2)cc1	D1 antagonist -33
O=C(NCCN1CCN(c2ccccc2)CC1)c1ccccc1F	DRD3 antagonist -55.9
CN1CCc2c(sc(NC(=O)c3cc(Cl)sc3Cl)c2C(N)=O)C1	D1 antagonist -32
O=C(CCN1C(=O)C2C3CCC(C3)C2C1=O)OCC(=O)c1cccc([N+](=O)[O-])c1 (stereo not drawn)	DRD3 antagonist inconclusive
CCOc1ccc(N2CC(C(=O)Nc3cc(OCC)c(N4CCOCC4)cc3OCC)CC2=O)cc1 (stereo not drawn)	none
CCOC(=O)CCC(NC(=O)c1ccc(Nc2nc3ccccc3nc2C(=O)OCC)cc1)C(=O)OCC (stereo not drawn)	none (no result: D1 potentiator, D1 ag, D1 antagonist)
CC1CCN(C(=O)C2CCCN2S(=O)(=O)c2ccc(Cl)cc2)CC1 (stereo not drawn)	none
CC(C)c1ccc(S(=O)(=O)NCc2ccc3c(c2)CCN3C(=O)c2ccccc2)cc1	none (no result: DRD3 antagonist)
O=C1C(Cl)=C(NCCc2ccccc2)C(=O)N1CCc1ccccc1	none
COc1ccc(Cl)cc1NC(=O)CSC1=Nc2ccccc2C2=NC(CC(=O)NCc3ccc4c(c3)OCO4)C(=O)N12 (stereo not drawn)	none (no result: DRD3 antagonist)
CCCC(C(=O)NC1CCCC1)N(Cc1cccs1)C(=O)c1snc(C(N)=O)c1N (stereo not drawn)	D1 antagonist -36.1
COc1ccc(C2NCCc3c2[nH]c2ccccc32)cc1CN1CCc2cc(OC)c(OC)cc2C1C (stereo not drawn)	D1 ag 36.4, D1 antagonist -54.2
CN(C)CCN1CCN(C2CN(Cc3cn(Cc4ccc(C(F)(F)F)cc4)nn3)S(=O)(=O)C2)CC1 (stereo not drawn)	DRD3 antagonist inconclusive (no result: D1 potentiator, D1 ag, D1 antagonist)
COCCCN1C(=O)C(CC(=O)NCC2CCCCC2)CC(C(=O)N2CCOCC2)=C1C (stereo not drawn)	none (no result: D1 potentiator, D1 ag, D1 antagonist)
CNCCCC1Sc2ccccc2Oc2ccccc21 (stereo not drawn)	D1 antagonist -41.8, DRD3 antagonist -73.7
CCN(CC)CCCNC(=O)c1cnc(SC)nc1-c1ccccc1	none (no result: DRD3 antagonist)
CC1CCN(c2ccc3c(c2)S(=O)(=O)c2cccc(C(=O)NCc4ccc(F)cc4)c2C3=O)CC1	D1 ag 337
COc1ccc(NC(=O)CSc2nnnn2-c2ccc(F)cc2)cc1	none
CN(CC(=O)Nc1cccc(F)c1)C(=O)c1ccc(COc2ccccc2)cc1	none
CCN(Cc1ccccc1)C(=O)c1cc2c(=O)[nH]c3ccc(C)cc3c2s1	none (no result: DRD3 antagonist)
CCOC(=O)C1CCN(Cc2cc(C(C)C)c(O)c(C(C)C)c2)CC1	DRD3 antagonist -68.6
CN(C)CCOc1cc(Cl)cc(Cl)c1	DRD3 antagonist -64
Cc1[nH]c2ccccc2c(=O)c1CN(C)Cc1ccccc1	DRD3 antagonist -63.1
Cc1cc(-c2nn(-c3ccccc3F)cc2CN2CCCC(CO)C2)c(C)s1 (stereo not drawn)	DRD3 antagonist -53
Cc1ccc(-c2nc3ccc(Cl)cn3c2Cc2cccc(Cl)c2)cc1	none (no result: D1 potentiator, D1 ag, D1 antagonist)
COc1ccc(Br)cc1C=NNS(=O)(=O)c1ccc(C)cc1	DRD3 antagonist inconclusive (no result: D1 potentiator, D1 ag, D1 antagonist)
O=C(COC(=O)c1cc[n+]([O-])cc1)Nc1ccc(SC(F)F)cc1	D1 antagonist -34
Cc1cccc(N(CC(=O)NCCSCc2cccc(Cl)c2)S(=O)(=O)c2ccccc2)c1C	D1 ag 31 (no result: DRD3 antagonist)
CC1=C/C(=C(/c2cc(C)c(O)c(Br)c2)c2ccccc2S(=O)(=O)O)C=C(Br)C1=O	DRD3 antagonist -60
O=C(CSCc1ccc(Cl)cc1)Nc1ccccc1O	none
COCCCNC(=O)C[C@H]1C[C@H](C(=O)N2CCOCC2)[C@@]2(C)c3[nH]c4cc(-c5ccco5)ccc4c3CCN2C1=O	D3 ag 35 (no result: D1 potentiator, D1 ag, D1 antagonist)
O=C(CSc1nc2ccccc2s1)NCC1CCCO1 (stereo not drawn)	D1 antagonist -33
CCn1c(CNC(=O)c2ccc(OC)cc2)nnc1SCC(=O)Nc1cc(C)ccc1C	none (no result: DRD3 antagonist)
O=C(Oc1ccc2c(c1)O/C(=C\c1ccncc1)C2=O)c1ccccc1	D1 ag 56.2
